The values below come from PubChem BioAssay (EPA / NIEHS).

Molecules are shown by their SMILES. Results filed as inconclusive are left out. Active and inactive are the calls of the source. How the source made its calls, unless noted: active means hit-call score of the fitted dose curve at least 0.9, where 1 is the maximum; inconclusive means response in the unintended direction; inactive means score below 0.9.

The target of assay [1] is frog Thyroid hormone Receptor alpha (TRa), thra-a (gene 397942) (UniProt P15204). Put plainly: ATG_frTRa_XSP1: Attagene TRANS-FACTORIAL Multi-Species (XSP1) HepG2 Assay for frog Thyroid hormone Receptor alpha (TRa) (AID 2283804). The gist of the method: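 HepG2 cells transiently transfected with frog TRa-GAL4 chimeric reporter units, dosed 24 hr with 3 nM 6-alpha-fluorotestosterone present; reporter mRNA quantified by RT-PCR, fluorescent labelling and capillary electrophoresis, gain of signal versus DMSO.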
Sequence of frog Thyroid hormone Receptor alpha (TRa), thra-a (gene 397942) (P15204 whole entry, looked up, the tested form may be a part): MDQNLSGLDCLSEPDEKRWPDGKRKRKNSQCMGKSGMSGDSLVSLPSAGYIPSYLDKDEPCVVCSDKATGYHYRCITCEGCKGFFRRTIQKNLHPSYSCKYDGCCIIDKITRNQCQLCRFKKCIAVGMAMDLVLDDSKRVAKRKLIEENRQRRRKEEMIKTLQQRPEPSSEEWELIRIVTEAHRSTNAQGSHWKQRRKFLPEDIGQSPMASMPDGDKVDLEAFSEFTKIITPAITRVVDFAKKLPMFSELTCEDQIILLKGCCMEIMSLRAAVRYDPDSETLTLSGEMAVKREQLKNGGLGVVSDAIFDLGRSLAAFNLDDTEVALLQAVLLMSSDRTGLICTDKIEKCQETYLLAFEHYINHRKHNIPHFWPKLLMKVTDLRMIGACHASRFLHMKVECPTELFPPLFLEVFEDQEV

In assay [2] the target is human Thyroid hormone Receptor alpha (TRa), THRA (gene 7067) (UniProt P10827). Description: ATG_hTRa_XSP1: Attagene TRANS-FACTORIAL Multi-Species (XSP1) HepG2 Assay for human Thyroid hormone Receptor alpha (TRa) (AID 2283805). The essentials:
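HepG2 cells transiently transfected with GAL4-UAS reporter units expressing chimeric NR-Gal4 proteins, dosed 24 hours with 3 nM 6-alpha-fluorotestosterone present. Reporter mRNA measured by RT-PCR and capillary electrophoresis; gain of signal fitted versus DMSO.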

Assay [3] in a line: ATG_XTT_Cytotoxicity_XSP1: Cytotoxicity Assessment in the Attagene TRANS-FACTORIAL Multi-Species (XSP1) HepG2 Assay (AID 2283810). The essentials: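 XTT viability readout taken at 24 hours post-dosing in HepG2 liver cells co-treated with 3 nM 6-alpha-fluorotestosterone. Signal loss relative to DMSO controls reflects cytotoxicity.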
Assay [4] is described as follows: ATG_M_06_XSP2: Attagene TRANS-FACTORIAL Multi-Species (XSP2) HepG2 Assay for M06 Transcription Factor (Internal Marker) (AID 2283811).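 Further: hits are increases in signal above the DMSO baseline.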 The essentials:
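HepG2 cells transiently transfected with GAL4-UAS multiple reporter units, medium containing 3 nM 6-alpha-fluorotestosterone and 1.5 nM norgestrel; reporter mRNA measured 24 hours post-dosing by RT-PCR and capillary electrophoresis. Internal background marker, gain of signal vs DMSO.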

The target in assay [5] is zebrafish Estrogen Receptor (ER1), esr1 (gene 259252) (UniProt P57717). Description: ATG_zfER1_XSP2: Attagene TRANS-FACTORIAL Multi-Species (XSP2) HepG2 Assay for zebrafish Estrogen Receptor (ER1) (AID 2283816). The gist of the method: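 HepG2 cells transiently transfected with a GAL4-UAS reporter and a chimeric zebrafish ER1-Gal4 construct, dosed 24 h. Reporter mRNA quantified by RT-PCR, labelling, HpaI digestion and capillary electrophoresis, relative to DMSO.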
Sequence of zebrafish Estrogen Receptor (ER1), esr1 (gene 259252) (P57717 whole entry, looked up, the tested form may be a part): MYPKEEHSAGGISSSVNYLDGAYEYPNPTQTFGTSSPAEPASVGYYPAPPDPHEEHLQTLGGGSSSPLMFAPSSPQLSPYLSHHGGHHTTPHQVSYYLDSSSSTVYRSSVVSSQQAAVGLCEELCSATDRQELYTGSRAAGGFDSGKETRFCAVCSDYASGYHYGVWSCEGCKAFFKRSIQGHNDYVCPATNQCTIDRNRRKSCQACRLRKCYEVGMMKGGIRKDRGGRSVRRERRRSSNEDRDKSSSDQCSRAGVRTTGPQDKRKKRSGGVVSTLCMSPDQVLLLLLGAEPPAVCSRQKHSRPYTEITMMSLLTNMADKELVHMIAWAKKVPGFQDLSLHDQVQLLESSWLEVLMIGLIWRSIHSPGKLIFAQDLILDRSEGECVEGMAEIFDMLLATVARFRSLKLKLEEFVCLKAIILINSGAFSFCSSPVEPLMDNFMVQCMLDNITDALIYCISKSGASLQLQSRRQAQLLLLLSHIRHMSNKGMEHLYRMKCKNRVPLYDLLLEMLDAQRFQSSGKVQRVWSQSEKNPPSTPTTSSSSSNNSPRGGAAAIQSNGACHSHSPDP

Assay [6] concerns zebrafish Estrogen Receptor (ER2a), gene 317734. Put plainly: ATG_zfER2a_XSP2: Attagene TRANS-FACTORIAL Multi-Species (XSP2) HepG2 Assay for zebrafish Estrogen Receptor (ER2a) (AID 2283818).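 Further: hits raise reporter mRNA so AC50 reflects activation of zebrafish ER2a.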 The gist of the method:
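HepG2 cells transiently transfected with GAL4-UAS reporter units and chimeric zebrafish ER2a-Gal4, exposed 24 h; medium contains 3 nM 6-alpha-fluorotestosterone and 1.5 nM norgestrel. Reporter mRNA quantified by RT-PCR, HpaI digestion, capillary electrophoresis; gain versus DMSO.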

Assay [7] concerns frog Estrogen Receptor (ER), gene 398734. Description: ATG_frER1_XSP2: Attagene TRANS-FACTORIAL Multi-Species (XSP2) HepG2 Assay for frog Estrogen Receptor (ER) (AID 2283821).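 Further: hits raise reporter mRNA above DMSO baseline so potency means agonist or activator.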 The gist of the method:
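HepG2 cells transiently transfected with GAL4-UAS reporter units expressing a chimeric frog ER-Gal4 protein; 24 h exposure. Reporter mRNA quantified by RT-PCR, fluorescent labelling and capillary electrophoresis; gain of signal fitted against DMSO baseline.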

The target of assay [8] is Peroxisome proliferator-activated receptor gamma (Homo sapiens) (UniProt P37231). Description: ATG_hPPARg_XSP2: Attagene TRANS-FACTORIAL Multi-Species (XSP2) HepG2 Assay for human Peroxisome Proliferator-activated Receptor gamma (PPARg) (AID 2283829).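 Further: actives raise reporter mRNA above DMSO so AC50 reflects PPARg activation.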 The gist of the method:
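HepG2 cells transiently transfected with GAL4-UAS reporter units driven by chimeric NR-Gal4 proteins; androgen receptor stimulated with 3 nM 6-alpha-fluorotestosterone and 1.5 nM norgestrel. After 24 h, reporter mRNA quantified by RT-PCR and capillary electrophoresis versus DMSO.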

Assay [9] addresses mouse Peroxisome Proliferator-activated Receptor gamma (PPARg), Pparg (gene 19016) (UniProt P37238). Put plainly: ATG_mPPARg_XSP2: Attagene TRANS-FACTORIAL Multi-Species (XSP2) HepG2 Assay for mouse Peroxisome Proliferator-activated Receptor gamma (PPARg) (AID 2283830).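 Further: hits are gains in reporter mRNA above DMSO so AC50 marks activation.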 The gist of the method:
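HepG2 cells transiently transfected with GAL4-UAS reporter units for chimeric NR-Gal4 proteins including mouse PPARg, exposed 24 h; medium contained 3 nM 6-alpha-fluorotestosterone and 1.5 nM norgestrel. Reporter mRNA quantified by RT-PCR, HpaI digestion and capillary electrophoresis, vs DMSO.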

Assay [10] concerns zebrafish Peroxisome Proliferator-activated Receptor gamma (PPARg), gene 557037. Description: ATG_zfPPARg_XSP2: Attagene TRANS-FACTORIAL Multi-Species (XSP2) HepG2 Assay for zebrafish Peroxisome Proliferator-activated Receptor gamma (PPARg) (AID 2283833).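 Further: actives increase reporter signal over DMSO so AC50 reflects activation.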 The essentials: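 HepG2 cells transiently transfected with multiplexed GAL4-UAS reporter units expressing chimeric NR-Gal4 receptors, dosed 24 h. Reporter mRNA quantified by RT-PCR, fluorescent labelling, HpaI digestion and capillary electrophoresis; gain of signal fitted against DMSO.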

Assay [11] can be described thus: ATG_M_61_XSP2: Attagene TRANS-FACTORIAL Multi-Species (XSP2) HepG2 Assay for M61 Transcription Factor (Internal Marker) (AID 2283835; active means hit-call score of the fitted dose curve at least 0.9, where 1 is the maximum; inactive means score below 0.9;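 further: active means a rise in signal above the DMSO baseline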). The essentials: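 HepG2 cells transiently transfected with multiple GAL4-UAS reporter units; reporter mRNA measured 24 h after dosing by RT-PCR, fluorescent labelling and capillary electrophoresis. Medium contained 3 nM 6-alpha-fluorotestosterone and 1.5 nM norgestrel; internal marker, DMSO baseline.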

Assay [12] concerns the target zebrafish Thyroid Hormone Receptor beta (TRb), thrb (gene 30607) (UniProt Q9PVE4). Put plainly: ATG_zfTRb_XSP2: Attagene TRANS-FACTORIAL Multi-Species (XSP1) HepG2 Assay for zebrafish Thyroid Hormone Receptor beta (TRb) (AID 2283836). The essentials:
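HepG2 cells transiently transfected with chimeric zebrafish TRb-GAL4 reporter units, dosed 24 h with 3 nM 6-alpha-fluorotestosterone and 1.5 nM norgestrel present. Reporter mRNA quantified by RT-PCR and capillary electrophoresis; gain fitted against DMSO.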

The subject of another assay is DIO1 (gene 1733). Put plainly: CCTE_GLTED_hDIO1: CCTE's human Deiodinase 1 (DIO1) Inhibition Assay, Great Lakes Toxicology and Ecology Division (GLTED) Lab (AID 2283987).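 Further: isolated human DIO1 enzyme in a cell-free setup rather than cells; enzyme activity read as free iodide liberated from substrate via Sandell-Kolthoff colorimetry.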 The essentials:
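Cell-free human DIO1 enzyme incubated 3 h with test chemical; iodide freed from substrate then measured by Sandell-Kolthoff absorbance. Run in triplicate; loss of signal relative to DMSO taken as inhibition.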

A short description of assay [13]: CCTE_Deisenroth_AIME_384WELL_CTox_Active: Cytotoxicity Assessment (CTOX) in CCTE's 384-well Estrogen Receptor Transactivation Assay with AIME metabolic competence (metabolism positive), Deisenroth Lab (AID 2284037).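 Further: chemicals first conditioned 2 h by alginate-bound induced rat liver S9 before cells; activity means signal loss indicating cell death.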 The essentials:
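Chemicals pre-incubated 2 hours with alginate-immobilised phenobarbital/beta-naphthoflavone-induced male Sprague Dawley rat liver S9, then conditioned medium applied 24 hour to VM7Luc4E2 cells. Viability by fluorogenic protease substrate; 10-point series 0.002 - 200 uM.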

The nature of assay [14]: CCTE_Deisenroth_AIME_384WELL_CTox_Inactive: Cytotoxicity Assessment (CTOX) in CCTE's 384-well Estrogen Receptor Transactivation Assay without AIME metabolic competence (metabolism negative), Deisenroth Lab (AID 2284039).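 Further: cell viability via live-cell protease substrate cleaved to fluorescent probe; cells exposed 24 h to medium preincubated 2 h with alginate-water beads without S9.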 The gist of the method:
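VM7Luc4E2 human breast cells received conditioned medium from a 2 h incubation of chemical with alginate-water microspheres (no S9), then were exposed 24 h. Viability was read as protease-substrate cleavage to a fluorescent probe; loss of signal was fitted bidirectionally over 0.002–200 uM.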

A further assay has as its system DIO2 (gene 1734). Put plainly: CCTE_GLTED_hDIO2: CCTE's human Deiodinase 2 (DIO2) Inhibition Assay, Great Lakes Toxicology and Ecology Division (GLTED) Lab (AID 2284050). The gist of the method:
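Cell-free human DIO2 incubated 3 h with chemical; liberated iodide quantified by Sandell-Kolthoff absorbance. Triplicate plates; loss of signal fitted vs DMSO.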

Another assay relates to DIO3 (gene 1735). Description: CCTE_GLTED_hDIO3: CCTE's human Deiodinase 3 (DIO3) Inhibition Assay, Great Lakes Toxicology and Ecology Division (GLTED) Lab (AID 2284055).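 Further: potency is for inhibition seen as loss of released iodide signal.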 The essentials:
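Human DIO3 from an adenovirus expression system is incubated 3 h with test chemical. Released iodide is quantified by Sandell-Kolthoff absorbance, in triplicate plates. Loss of signal is fitted relative to DMSO.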

The subject of another assay is IYD (gene 389434). Put plainly: CCTE_GLTED_hIYD: CCTE's human Iodotyrosine Deiodinase (xIYD) Inhibition Assay, Great Lakes Toxicology and Ecology Division (GLTED) Lab (AID 2284317).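 Further: cell-free human IYD enzyme made in baculovirus insect cells; iodide freed from monoiodotyrosine measured by cerium arsenite color change at 420 nm.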 The essentials: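 hIYD: baculovirus-expressed human IYD deiodinated monoiodotyrosine for 3 h with test chemical; free iodide was measured by Sandell-Kolthoff absorbance at 420 nm and normalized to MNT and DMSO/NaOH controls.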

In a further assay the test system is SERPINA7 (gene 6906). Put plainly: CCTE_GLTED_hTBG: CCTE's human Thyroxine-binding Globulin (TBG) Inhibition Assay, Great Lakes Toxicology and Ecology Division (GLTED) Lab (AID 2284343).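 Further: active chemicals lower fluorescence versus DMSO baseline by displacing probe.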 The gist of the method:
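Human TBG incubated 2 h with test chemical; displacement of ANSA probe read by fluorescence, 380 nm excitation/475 nm emission. Loss of signal relative to DMSO.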

The next assay deals with TTR (gene 7276). Description: CCTE_GLTED_hTTR_0.125uM: CCTE's human Transthyretin (hTTR) Inhibition Assay, with 0.125uM TTR, Great Lakes Toxicology and Ecology Division (GLTED) Lab (AID 2284431; active means hit-call score of the fitted dose curve at least 0.9, where 1 is the maximum; inactive means score below 0.9;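 further: hits lower the fluorescence signal relative to DMSO baseline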). The gist of the method: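 Cell-free displacement of ANSA probe from 0.125uM TTR after 2 h incubation with chemical. Fluorescence read at 380 nm excitation/475 nm emission; loss of signal relative to DMSO indicates T4-site displacement.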

Sequence of zebrafish Thyroid Hormone Receptor beta (TRb), thrb (gene 30607) (Q9PVE4 whole entry, looked up, the tested form may be a part): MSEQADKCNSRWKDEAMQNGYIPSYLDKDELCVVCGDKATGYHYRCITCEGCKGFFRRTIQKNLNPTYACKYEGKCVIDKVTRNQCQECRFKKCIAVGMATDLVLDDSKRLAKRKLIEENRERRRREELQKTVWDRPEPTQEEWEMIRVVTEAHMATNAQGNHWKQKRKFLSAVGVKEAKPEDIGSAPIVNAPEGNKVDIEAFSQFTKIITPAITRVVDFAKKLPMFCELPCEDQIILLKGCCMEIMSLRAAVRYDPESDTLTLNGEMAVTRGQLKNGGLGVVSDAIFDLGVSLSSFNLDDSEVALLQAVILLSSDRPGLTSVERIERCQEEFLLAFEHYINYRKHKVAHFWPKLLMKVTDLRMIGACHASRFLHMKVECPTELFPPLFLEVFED
Sequence of Peroxisome proliferator-activated receptor gamma (Homo sapiens) (P37231 whole entry, looked up, the tested form may be a part): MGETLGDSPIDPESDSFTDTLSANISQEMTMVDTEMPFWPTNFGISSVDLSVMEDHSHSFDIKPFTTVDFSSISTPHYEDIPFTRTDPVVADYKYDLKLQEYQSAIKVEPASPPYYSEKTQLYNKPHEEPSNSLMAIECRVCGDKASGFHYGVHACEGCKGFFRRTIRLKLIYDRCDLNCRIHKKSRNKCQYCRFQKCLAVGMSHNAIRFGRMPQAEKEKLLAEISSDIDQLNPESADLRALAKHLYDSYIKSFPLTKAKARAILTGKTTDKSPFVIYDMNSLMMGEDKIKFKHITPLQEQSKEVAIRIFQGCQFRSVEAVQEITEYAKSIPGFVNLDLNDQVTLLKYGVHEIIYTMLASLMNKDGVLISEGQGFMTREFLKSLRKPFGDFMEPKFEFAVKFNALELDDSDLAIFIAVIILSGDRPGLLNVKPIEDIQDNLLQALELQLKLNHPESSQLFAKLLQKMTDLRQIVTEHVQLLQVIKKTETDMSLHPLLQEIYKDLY
Sequence of mouse Peroxisome Proliferator-activated Receptor gamma (PPARg), Pparg (gene 19016) (P37238 whole entry, looked up, the tested form may be a part): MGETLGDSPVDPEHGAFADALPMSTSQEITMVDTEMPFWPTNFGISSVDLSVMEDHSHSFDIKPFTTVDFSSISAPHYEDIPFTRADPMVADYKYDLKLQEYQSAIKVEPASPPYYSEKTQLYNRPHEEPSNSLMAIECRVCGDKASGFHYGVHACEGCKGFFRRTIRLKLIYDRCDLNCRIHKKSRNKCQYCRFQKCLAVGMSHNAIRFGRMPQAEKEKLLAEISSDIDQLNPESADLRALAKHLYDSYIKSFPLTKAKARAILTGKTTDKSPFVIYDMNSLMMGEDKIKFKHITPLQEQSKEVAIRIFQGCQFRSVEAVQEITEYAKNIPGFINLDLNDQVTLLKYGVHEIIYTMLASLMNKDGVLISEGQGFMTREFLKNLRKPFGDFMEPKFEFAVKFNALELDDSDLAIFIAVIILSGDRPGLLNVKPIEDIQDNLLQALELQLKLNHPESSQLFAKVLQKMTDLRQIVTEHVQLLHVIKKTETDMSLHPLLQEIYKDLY
Sequence of human Thyroid hormone Receptor alpha (TRa), THRA (gene 7067) (P10827 whole entry, looked up, the tested form may be a part): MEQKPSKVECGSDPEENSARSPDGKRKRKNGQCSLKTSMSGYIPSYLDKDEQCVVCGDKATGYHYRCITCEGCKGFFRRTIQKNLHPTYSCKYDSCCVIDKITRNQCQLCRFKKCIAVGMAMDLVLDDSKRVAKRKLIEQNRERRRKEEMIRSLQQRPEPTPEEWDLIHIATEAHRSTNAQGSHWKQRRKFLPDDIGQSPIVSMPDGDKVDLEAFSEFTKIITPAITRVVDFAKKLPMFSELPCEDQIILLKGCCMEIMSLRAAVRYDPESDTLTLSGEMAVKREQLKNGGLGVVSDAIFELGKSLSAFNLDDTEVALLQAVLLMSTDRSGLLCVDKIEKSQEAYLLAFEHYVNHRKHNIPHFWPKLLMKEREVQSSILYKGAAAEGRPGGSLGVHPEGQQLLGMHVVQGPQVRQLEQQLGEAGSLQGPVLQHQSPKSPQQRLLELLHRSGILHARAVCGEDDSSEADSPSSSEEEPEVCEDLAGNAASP

As to `CC(C)(c1cc(Cl)c(O)c(Cl)c1)c1cc(Cl)c(O)c(Cl)c1`, the outcome in assay [1], in assay [2], in assay [3], in assay [4], in [5] and in assay [10] was inactive. For the same compound, the compound was called inactive in assay [11] and in [12]. Further, the half-maximal activity concentration (AC50) in assay [6] is 1.62 µM (active); in assay [7], 2.8 µM (active); in [8] it was 3.94 µM (active); in assay [9] it was 3.81 µM (active); in the assay on DIO1 (gene 1733), 73.9 µM (active); in assay [13], 159 µM (active). Besides, the AC50 is 153 µM (active) in [14]; 94.3 µM (active) in the assay on DIO2 (gene 1734); 41.8 µM (active) in the assay with DIO3 (gene 1735); 100 µM (active) in the assay on IYD (gene 389434); 8.77 µM (active) in the assay on SERPINA7 (gene 6906); 0.0355 µM (active) in the assay on TTR (gene 7276).

For orientation: AC50 means the concentration at which the activity in the assay is half-maximal.
